Experimental data from PubChem BioAssay AID2014 (Sanford-Burnham Center for Chemical Genomics, 2009).
The whole screen tested about 290,000 compounds, of which about 3,000 (1%) were called active. This is one part of a sample in which actives are shown more often than they occur. How the calls were made is not given here.

Target: Polyadenylate-binding protein 1 (Homo sapiens) (UniProt P11940)
Test: PABP poly(A) RNA binding inhibitors, primary screen, biochemical, fluorescence polarization, uHTS (AID 2014);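 further: calls also rest on retests at 20 µM and on dose response follow-up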
Conditions: stronger effect = higher value

Chain of Polyadenylate-binding protein 1 (Homo sapiens) (P11940 whole entry, looked up): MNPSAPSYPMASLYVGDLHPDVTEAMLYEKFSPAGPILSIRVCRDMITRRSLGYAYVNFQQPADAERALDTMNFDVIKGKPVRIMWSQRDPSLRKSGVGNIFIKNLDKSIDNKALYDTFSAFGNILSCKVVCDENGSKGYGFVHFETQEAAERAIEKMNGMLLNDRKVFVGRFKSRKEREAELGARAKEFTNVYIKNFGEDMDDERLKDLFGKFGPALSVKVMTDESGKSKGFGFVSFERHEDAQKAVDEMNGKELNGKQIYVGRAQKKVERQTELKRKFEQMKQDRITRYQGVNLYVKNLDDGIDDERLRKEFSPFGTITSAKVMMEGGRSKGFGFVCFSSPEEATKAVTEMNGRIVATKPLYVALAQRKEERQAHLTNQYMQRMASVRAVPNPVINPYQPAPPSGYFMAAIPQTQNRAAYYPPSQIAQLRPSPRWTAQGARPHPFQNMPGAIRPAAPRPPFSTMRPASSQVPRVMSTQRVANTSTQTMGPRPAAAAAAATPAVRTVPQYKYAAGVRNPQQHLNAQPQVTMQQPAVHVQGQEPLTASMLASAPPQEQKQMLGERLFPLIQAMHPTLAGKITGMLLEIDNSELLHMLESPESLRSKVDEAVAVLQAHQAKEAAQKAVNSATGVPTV

Structure (SMILES) | inhibition (at 35 µM) | inhibition (confirmation repeats, at 20 µM)
CC(=O)Cn1cnc2c(cnn2-c2ccccc2)c1=O | -4.8% (inactive) | 
Cc1cc2ccccn2c1C(=O)c1cccc(F)c1 | 2.5% (inactive) | 
CCc1nnc(NC(=O)CCC(=O)N2CCN(c3cc(C)ccc3C)CC2)s1 | 11.5% (inactive) | 
CC(=O)NS(=O)(=O)c1ccc2c(c1)Cc1cc(S(=O)(=O)NC(C)=O)ccc1-2 | 6% (inactive) | 
C=CCn1cc(Cl)cc(C(=O)Nc2ccccc2)c1=O | -10% (inactive) | 
Cc1cc(NC(=O)c2ccc(F)cc2)ccc1NC(=O)c1ccco1 | 1.1% (inactive) | 
Cc1ccc(CN2CCCOCCS2(=O)=O)cc1 | 5.7% (inactive) | 
Cc1ccc(-n2ncc3c2CC(C)(C)CC3NC(=O)CCc2cnn(C)c2)cc1 (configuration not stated) | 54.6% (inactive) | 27.1%
CCN(CC)c1ccc2cc(C(N)=O)/c(=N\NC(=O)c3ccncc3)oc2c1 | 1.8% (inactive) | 
CCn1c(=O)c2ccccc2n(CC(=O)N2CCCc3ccccc32)c1=O | -1.4% (inactive) | 
CN(C(=O)c1ccno1)c1nnc(-c2cccnc2)s1 | 12% (inactive) | 
CC1(C)Oc2ccc3ccc(=O)oc3c2/C(=N/O)C1=O | -7% (inactive) | 
NS(=O)(=O)c1ccc(NC(=S)N2CCCC2)cc1 | 28.2% (active) | 50.5%
O=C(CCc1nnc2ccc(NCCCN3CCCC3=O)nn12)NCc1ccccc1Cl | 2.5% (inactive) | 
CN(C)c1ccc(S(=O)(=O)NCC(=O)NCC2CCCCC2)cc1[N+](=O)[O-] | 13.4% (inactive) | 
COc1ccc(Cl)cc1NC(=O)c1cccc(N2C(=O)C3CC=CCC3C2=O)c1 (configuration not stated) | -3.5% (inactive) | 
Cc1cnc(C)c(N2CCN(C(=O)C3CCC(=O)N(CCc4cccc(F)c4)C3)CC2)n1 (configuration not stated) | 4.1% (inactive) | 
O=C(c1cccs1)N(C(=O)c1cccs1)c1ccccn1 | 0.2% (inactive) | 
O=C(c1ccc(Br)o1)N(c1ccccn1)C1CCCCC1 | -4.7% (active) | 75.2%
O=C(CCCN1C(=O)/C(=C/c2ccco2)SC1=S)Nc1ccccc1 | 17.5% (active) | 52.5%
Cc1cccn2c(=O)c3cc(C(=O)NCC4CCCO4)c(=N)n(Cc4ccc(F)cc4)c3nc12 (configuration not stated) | -1% (inactive) | 
CC(C(=O)NCCc1ccc(S(N)(=O)=O)cc1)N1C(=O)CC(C)(C)Sc2ccccc21 (configuration not stated) | -1.3% (inactive) | 
N#CC1=C(N)C(C#N)(C#N)[C@H](c2ccsc2)[C@H]2COCC=C12 | 111% (inactive) | 0%

Structure (SMILES) | inhibition (at 35 µM) | inhibition (confirmation repeats, at 20 µM)
Cc1ccc(S(=O)(=O)NC(=O)c2cccc(C)c2)cc1 | 4.3% (inactive) | 
CC1CCN(S(=O)(=O)c2ccc3[nH]c(=O)ccc3c2)CC1 | -3.1% (inactive) | 
COc1ccccc1CNS(=O)(=O)CC12CCC(CC1=O)C2(C)C (configuration not stated) | 3.9% (inactive) | 
S=C(NCCc1ccccc1)N1CCn2cccc2C1c1ccncc1 (configuration not stated) | 6.4% (inactive) | 
COc1ccc2c(C)c(CCC(=O)NC3CC3)c(=O)oc2c1C | 11.8% (inactive) | 
O=C(CC(=O)Nc1ccc(Cl)c(Cl)c1)N/N=C/c1ccc(O)cc1 | 51.1% (active) | 59.9%
CCOC(=O)C1(Cc2cccc(OC)c2)CCCN(C(=O)CCSC)C1 (configuration not stated) | 15.2% (inactive) | 
CCN(CC)c1ccc2oc(=O)c(C)nc2c1 | 116% (active) | 62.7%
CCOC(=O)c1ccc(NC(=O)c2ccc(NC(=O)C3CCCO3)cc2)cc1 (configuration not stated) | -0.4% (inactive) | 
O=C(NNS(=O)(=O)c1ccccc1)c1cnn(-c2ccc(Cl)cc2)c1C(F)(F)F | 11.5% (active) | 102%
CCN(CC)c1ccc(/C=N/Nc2nc(C)cc(=O)[nH]2)cc1 | -2.5% (inactive) | 
Fc1ccccc1CNC(=S)Nc1ccc(Cl)cc1 | 59.1% (active) | 83%
CN1/C(=C\C(=O)c2cccnc2Cl)C(C)(C)c2ccccc21 | -4.7% (inactive) | 
Cc1nc(SCC(=O)NC2CCCC2)[nH]c(=O)c1C | 3.8% (inactive) | 
COc1ccccc1NC(=O)C1CCN(C(=O)c2ccc(C(C)(C)C)cc2)CC1 | 10.3% (inactive) | 
O=C(NC1CCCC1)C1CC(=O)N(c2ccc(F)cc2)C1 (configuration not stated) | -2.5% (inactive) | 
Cc1ccc(S(=O)(=O)N(CC(=O)NCc2ccco2)c2ccccc2C)cc1 | 3% (inactive) | 
COC(=O)c1sccc1NC(=O)c1ccc(Cl)cc1 | 4.7% (inactive) | 
CCOc1ccc(N(C)S(=O)(=O)c2cnc[nH]2)cc1 | -4.6% (inactive) | 
Cc1c(CC(=O)NCCCCCC(=O)O)c(=O)oc2cc3occ(-c4ccccc4)c3cc12 | 15.4% (inactive) | 
C/C(=N\NC(=O)COc1ccc(C)cc1[N+](=O)[O-])c1ccc2c(c1)OCCO2 | 3.8% (inactive) | 
C[n+]1ccc(C(=O)NCc2ccccc2)cc1 | 64.2% (active) | 92.7%
O=C(CN1CCC(O)(c2cccc(C(F)(F)F)c2)CC1)NCCc1ccccc1 | -5% (inactive) | 

Structure (SMILES) | inhibition (at 35 µM) | inhibition (confirmation repeats, at 20 µM)
Cc1ccccc1NC(=O)CN1C(=O)N/C(=C\c2cccn2-c2cccc(C(=O)O)c2)C1=O | 82.4% (inactive) | 24.9%
O=S(=O)(c1ccc(Br)cc1)N1CCC(c2nc3ccccc3[nH]2)CC1 | 3.9% (inactive) | 
COc1ccc(C(=O)Nc2ccnn2C2CCN(Cc3ccncc3)CC2)cc1 | -4.2% (inactive) | 
Cc1cc(=O)[nH]c(SCc2cccc(F)c2)n1 | -3.3% (inactive) | 
O=C(/C=C/c1ccc(Cl)cc1Cl)c1cccnc1 | -1% (inactive) | 
CC(C)c1ccccc1OCC(O)CN(CC(O)COc1cccc2ccccc12)C(C)C (configuration not stated) | 5.7% (inactive) | 
O=C(N/N=C/c1c(Cl)[nH]c2ccccc12)c1sc2ccccc2c1Cl | -2.8% (inactive) | 
NC(=O)c1c(Nc2nc3c(F)cccc3s2)sc2c1CCCC2 | -15.3% (active) | 73.7%
C=CCn1c(=S)[nH]c2scc(-c3ccco3)c2c1=O | 69.3% (active) | 
COc1ccccc1/C=C/C(=O)NC1CC2CCC1C2 (configuration not stated) | 13.8% (inactive) | 
COc1ccc(Cc2nc3ccc(C(=O)NCC4CCOCC4)cc3o2)cc1OC | 11.1% (inactive) | 
CN(C(=O)c1c(Cl)cnn1C)C12CC3CC(CC(C3)C1)C2 | 86.8% (active) | 75%
Cc1ccc2sc(N(CCN(C)C)C(=O)/C=C/c3cccs3)nc2c1C | -1.9% (inactive) | 
O=C(O)c1ccc(-n2nc(-c3ccccc3)c3ccccc3c2=O)cc1 | 8.1% (inactive) | 
Cc1[nH]c2ccccc2c1C(=O)CN1CCCC(C)C1 (configuration not stated) | 8.2% (inactive) | 
CCc1ccc(Nc2ncc3c(n2)CC(c2ccco2)CC3=O)cc1 (configuration not stated) | 6.2% (inactive) | 
Cc1cccc(NC(=O)/C(=C\c2ccco2)NC(=O)c2ccccc2)c1 | 52.1% (active) | 
O=C(O)CCCN1C(=O)c2ccccc2Sc2ncccc21 | 16.4% (inactive) | 
CC(C)(C)OC(=O)NC(Cc1ccccc1)C(=O)NC(CSC1CCCCO1)C(=O)NN (configuration not stated) | 1.1% (inactive) | 
COC(=O)[C@H](Cc1ccccc1)NC(=O)Nc1ccc(OC)cc1 | -6.6% (inactive) | 
O=C1OCC2=C1C(c1ccccc1)CC(=O)N2c1cccc(F)c1 (configuration not stated) | 68% (active) | 65.5%
O=C(OCc1ccc(-c2ccccc2)cc1)c1cccc(O)c1 | 10.5% (inactive) | 
COc1cc(NC(=O)c2ccc(-c3csc(C)n3)cc2)c(OC)cc1Cl | 7.9% (inactive) | 

Structure (SMILES) | inhibition (at 35 µM) | inhibition (confirmation repeats, at 20 µM)
Cc1cc(/C=C2/C(=N)N3C(=NC2=O)SN=C3S(C)(=O)=O)c(C)n1-c1ccccc1 | -5.5% (inactive) | 11.8%
Fc1cc(F)c2nc(Nc3nc4c(F)cccc4s3)sc2c1 | 0.5% (inactive) | 
O=C(/C=C/c1ccc([N+](=O)[O-])o1)NNC(=O)c1ccc(F)cc1 | 8.2% (inactive) | 
Cc1c(C)c(C)c2[nH]c(=S)[nH]c2c1C | 9.8% (inactive) | 
CN(C)CCN(C(=O)C1CCCCC1)c1nc2cc3c(cc2s1)OCO3 | 11% (inactive) | 
COC(=O)c1cnn2c(C(F)(F)F)cc(-c3ccco3)nc12 | 23.9% (inactive) | 
Cc1c(-c2ccccc2)nc(N)c(C#N)c1-c1cccs1 | -3.2% (inactive) | 
COc1ccc2cc(C(=O)NCC3CCCO3)[nH]c2c1 (configuration not stated) | 0.3% (inactive) | 
Cc1ccc(-c2nc(-c3ccncc3)no2)c(C)c1 | 9.6% (inactive) | 
Cc1cccc(C)c1NC(=O)CSc1nc2c([nH]1)c(=O)n(C)c(=O)n2C | 1% (inactive) | 
COc1ccc(C(=O)NCCSc2ccccc2C)cc1 | 1.1% (inactive) | 
Cc1cccc(NC(=O)Cc2ccc(Br)cc2)n1 | -9.8% (inactive) | 
Cc1cc(/C=N/Nc2ccc([N+](=O)[O-])cn2)c(C)n1-c1cccc(C(=O)O)c1 | 50.3% (active) | 
Nc1ccc(S(=O)(=O)NC(=O)c2ccccc2)cc1 | 50.5% (active) | 72.5%
CCOC(=O)N1CCN(C(=O)COCc2cc(-c3ccc4c(c3)OCO4)on2)CC1 | 3.8% (inactive) | 
CCOc1cc(C2/C(=C(/O)c3ccc(S(=O)(=O)N4CCCCC4)cc3)C(=O)C(=O)N2CCOC)ccc1O (configuration not stated) | 1.6% (inactive) | 
O=C(NCCCn1ccnc1)C(=O)NCC1OCCN1S(=O)(=O)c1cc(F)ccc1F (configuration not stated) | 58.4% (active) | 
Cc1cccc(NC(=O)Nc2nnc(-c3ccccc3)o2)c1 | -0.4% (inactive) | 
N#CC1=C(N)Oc2c(sc3ccccc23)C1c1ccco1 (configuration not stated) | 86.3% (active) | 
Cc1cc(C)n2nc(SCC(N)=O)nc2n1 | 51.5% (active) | 81.1%
CCOC(=O)N1CCN(C(=O)COc2ccc(Br)cc2)CC1 | -4.7% (inactive) | 
